# In PubChem BioAssay (Tox21):
# Values without a mark were called inactive. Calls come from the whole dose curve; as a rule, active = well fitted curve in the direction sought with a large enough effect in the repeat runs; inconclusive = weak or mixed curves; inactive = no such curve, though single readings can be large; an effect the other way counts as inactive or inconclusive. Records with an inconclusive call do not appear.
# Assay: qHTS assay to identify small molecule HDAC inhibitors - cell viability counter screen (AID 1259365); note: nearly all actives have a fitted effect of over 50% in size
# Conditions: HCT-116 viability, CellTiter-Glo ATP luminescence, 2 h; series mostly up to 92.4 µM; activity change, negative = cytotoxicity: at the top concentration
# In short: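 Luminescence from CellTiter-Glo, developed 30min at room temperature, reports viability of wild-type HCT-116 cells treated 2hr with compounds at 37 C and 5% CO2 after overnight plating.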
# % is set by controls: 0 for no effect and ±100 for the full control effect.
row,SMILES,"activity change, negative = cytotoxicity"
1,O=C(O)/C=C/c1ccc(Cn2ccnc2)cc1,3.7% [at 42.5 µM]
2,NC1CCN(c2cccc(Cl)n2)CC1,0.481% [at 42.5 µM]
3,Nc1cc(N)cc(C(=O)O)c1,0.743%
4,CCO[Si](C)(OCC)OCC,7.89%
5,CCN1CCCC1CNC(=O)c1cc(S(N)(=O)=O)ccc1OC (stereo not drawn),-4.13%
6,C#CC(O)CCCCC (stereo not drawn),-0.145%
7,CCC(=O)Nc1cccc(N)c1,2.6%
8,O=S(=O)(O)c1ccccc1O,0.215%
9,CC(C)(C)C(=O)/C=C/c1ccc(Cl)cc1,0.611%
10,CCCCC1CCCCC(=O)O1 (stereo not drawn),2.43%
11,COC(=O)c1ccc(C(=O)OC)c(C(=O)OC)c1,-3.29%
12,NS(=O)(=O)c1cc2c(cc1C(F)(F)F)NC(Cc1ccccc1)NS2(=O)=O (stereo not drawn),-3.36% [at 42.5 µM]
13,CC(C)c1cccc(C(C)C)c1N,-2.39%
14,Nc1ncnc2c1ncn2Cc1c(F)cccc1Cl,0.264% [at 42.5 µM]
15,CC(=O)O[C@H](CC(=O)[O-])C[N+](C)(C)C,5.46%
16,N#CC1(O)CCCCC1,15.6%

row,SMILES,"activity change, negative = cytotoxicity"
1,CCCCCCCCCCC1CO1 (stereo not drawn),3.77%
2,CCCC=O,0.76%
3,Cc1cc(C)c(NC(=O)CN(CC(=O)O)CC(=O)O)c(C)c1Br,1.63% [at 42.5 µM]
4,Cc1ccccc1C(=O)O,-3.49%
5,CO[Si](CCCNCCC[Si](OC)(OC)OC)(OC)OC,-1.39%
6,FC(F)(F)C(F)(F)C(F)(F)C(F)(F)C(F)(F)C(F)(F)C(F)(F)C(F)(F)C(F)(F)C(F)(F)F,4.94% [at 8.39 µM]
7,CC(C)CCCC(C)CCCC(C)CCCCC(C)CCCC(C)CCCC(C)C (stereo not drawn),0.248% [at 42.5 µM]
8,CC(C)=CC(=O)O,-1.43%
9,C1C2OC2C2C1C1CC2C2OC12 (stereo not drawn),2.93%
10,C=CCOCC(O)CS(=O)(=O)O (stereo not drawn),0.0317%
11,C(=C(c1ccccc1)c1ccccc1)c1ccccc1,-0.873%
12,CN(C)CCn1nnnc1SCC1=C(C(=O)O)N2C(=O)[C@@H](NC(=O)Cc3csc(N)n3)[C@H]2SC1,0.484% [at 42.5 µM]
13,CSc1ccc(C=O)cc1,7.1%
14,OC/C=C/c1ccccc1,0.774%
15,C#CC(C)(O)CC(C)C (stereo not drawn),-0.454%
16,CC/C=C\C#N,2.78%

# Assay: qHTS assay to identify small molecule agonists of the sonic hedgehog signaling (Shh) pathway - cell viability counter screen (AID 1259366); note: nearly all actives have a fitted effect of over 50% in size
# Conditions: NIH/3T3 Gli1-Luc viability, CellTiter-Fluor, 24 h; series mostly up to 92.4 µM; viability change, negative = cytotoxic: at the top concentration
# In short: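 Cytotoxicity counter screen run in the same wells as the Shh reporter assay. NIH/3T3 cells carrying a Gli1 response element–driven luciferase were treated with DMSO-dissolved compounds for 24hr, and live-cell protease activity was measured with CellTiter-Fluor.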
row,SMILES,"viability change, negative = cytotoxic"
1,O=C(O)/C=C/c1ccc(Cn2ccnc2)cc1,-0.546% [at 42.5 µM]
2,NC1CCN(c2cccc(Cl)n2)CC1,-12% [at 42.5 µM]
3,CC(C)CCOC(=O)CC(C)C,5.32%
4,C[C@H]1O[C@@H](n2cc(F)c(=O)[nH]c2=O)[C@H](O)[C@@H]1O,1.53% [at 42.5 µM]
5,CCN1CCCC1CNC(=O)c1cc(S(N)(=O)=O)ccc1OC (stereo not drawn),-7.98%
6,C#CC(O)CCCCC (stereo not drawn),3.42%
7,CCC(=O)Nc1cccc(N)c1,3.08%
8,O=S(=O)(O)c1ccccc1O,5.94%
9,COC(=O)c1ccc(C(=O)OC)c(C(=O)OC)c1,9.19%
10,CC(C)c1cccc(C(C)C)c1N,-1.17%
11,Nc1ncnc2c1ncn2Cc1c(F)cccc1Cl,3.73% [at 42.5 µM]
12,CC(=O)O[C@H](CC(=O)[O-])C[N+](C)(C)C,0.608%
13,O=C1OC(=O)c2cc([N+](=O)[O-])ccc21,2.03%
14,CCCCCCCCCCC1CO1 (stereo not drawn),-0.885%
15,CCCC=O,-3.4%
16,Cc1cc(C)c(NC(=O)CN(CC(=O)O)CC(=O)O)c(C)c1Br,1.17% [at 42.5 µM]
17,Cc1ccccc1C(=O)O,-7.24%
18,CO[Si](CCCNCCC[Si](OC)(OC)OC)(OC)OC,5.37%
19,FC(F)(F)C(F)(F)C(F)(F)C(F)(F)C(F)(F)C(F)(F)C(F)(F)C(F)(F)C(F)(F)C(F)(F)F,2.95% [at 8.39 µM]
20,CC(C)CCCC(C)CCCC(C)CCCCC(C)CCCC(C)CCCC(C)C (stereo not drawn),1.7% [at 42.5 µM]
21,CC(C)=CC(=O)O,1.45%
22,C1C2OC2C2C1C1CC2C2OC12 (stereo not drawn),-1.4%
23,C=CCOCC(O)CS(=O)(=O)O (stereo not drawn),0.853%
24,C(=C(c1ccccc1)c1ccccc1)c1ccccc1,3.06%
25,CN(C)CCn1nnnc1SCC1=C(C(=O)O)N2C(=O)[C@@H](NC(=O)Cc3csc(N)n3)[C@H]2SC1,0.661% [at 42.5 µM]
26,CSc1ccc(C=O)cc1,-1.5%
27,OC/C=C/c1ccccc1,-2.39%
28,C#CC(C)(O)CC(C)C (stereo not drawn),7.47%
29,CCCC(C)C(=O)O (stereo not drawn),-6.38%
30,CC/C=C\C#N,-0.591%

# Assay: qHTS assay to identify small molecule antagonists of the sonic hedgehog signaling (Shh) pathway - cell viability counter screen (AID 1259367); note: nearly all actives have a fitted effect of over 55% in size
# Conditions: NIH/3T3 Gli1-Luc viability, CellTiter-Fluor, 24 h; series mostly up to 92.4 µM; viability change, negative = cytotoxic: at the top concentration
# In short: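 Viability was read by CellTiter-Fluor fluorescence in the same wells, reagent added 23 hr into compound treatment and incubated 1 hr at 37C. The 3T3 Gli1-Luc reporter cells (2,000/well) received conditioned medium after compound and ran 24 hr.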
row,SMILES,"viability change, negative = cytotoxic"
1,O=C(O)/C=C/c1ccc(Cn2ccnc2)cc1,-0.262% [at 42.5 µM]
2,NC1CCN(c2cccc(Cl)n2)CC1,-10.7% [at 42.5 µM]
3,C[C@H]1O[C@@H](n2cc(F)c(=O)[nH]c2=O)[C@H](O)[C@@H]1O,0.253% [at 42.5 µM]
4,Nc1cc(N)cc(C(=O)O)c1,2.03%
5,CCO[Si](C)(OCC)OCC,12.7%
6,COc1ccc(COC=O)cc1,2.26%
7,C#CC(O)CCCCC (stereo not drawn),2.46%
8,CCC(=O)Nc1cccc(N)c1,1.04%
9,O=S(=O)(O)c1ccccc1O,5.76%
10,CC(C)(C)C(=O)/C=C/c1ccc(Cl)cc1,-24.3%
11,COC(=O)c1ccc(C(=O)OC)c(C(=O)OC)c1,-0.446%
12,CC(C)c1cccc(C(C)C)c1N,-1.75%
13,O=C1OC(=O)c2cc([N+](=O)[O-])ccc21,0.596%
14,CCCC=O,0.194%
15,Cc1cc(C)c(NC(=O)CN(CC(=O)O)CC(=O)O)c(C)c1Br,1.16% [at 42.5 µM]
16,CO[Si](CCCNCCC[Si](OC)(OC)OC)(OC)OC,-0.237%
17,FC(F)(F)C(F)(F)C(F)(F)C(F)(F)C(F)(F)C(F)(F)C(F)(F)C(F)(F)C(F)(F)C(F)(F)F,4.53% [at 8.39 µM]
18,CC(C)CCCC(C)CCCC(C)CCCCC(C)CCCC(C)CCCC(C)C (stereo not drawn),3.91% [at 42.5 µM]
19,CC(C)=CC(=O)O,-2.05%
20,C(=C(c1ccccc1)c1ccccc1)c1ccccc1,2.59%
21,CN(C)CCn1nnnc1SCC1=C(C(=O)O)N2C(=O)[C@@H](NC(=O)Cc3csc(N)n3)[C@H]2SC1,2.42% [at 42.5 µM]
22,CSc1ccc(C=O)cc1,0.73%
23,Oc1ccc2c(c1)OC[C@@H](N1CCC(O)(c3ccc(F)cc3)CC1)[C@H]2O,-4.12% [at 42.5 µM]
24,OC/C=C/c1ccccc1,-1.81%
25,C#CC(C)(O)CC(C)C (stereo not drawn),5.72%
26,CCCC(C)C(=O)O (stereo not drawn),-0.567%
